The source of these data is paper PMC4552634, “A New Set of Chemical Starting Points with Plasmodium falciparum Transmission-Blocking Potential for Antimalarial Drug Discovery” (PLoS ONE, 2015).

SMILES strings stand for the structures. In all, about 13,000 compounds went through this assay and about 3,200 (25%) showed an effect of 50% or more. The list shows a part of the results.

The subject of the assay is P. falciparum stage V gametocytes. Also noted: BacTiter-Glo ATP luminescence viability of purified stage V gametocytes in 384-well plates, per cent inhibition versus DMSO. To be noted: 48 h, 5 µM; inhibitor.
Turning to `COc1ccc2nccc([C@@H](O)CN3CCC(NC(=O)c4ccc(Cl)c(OC)c4)CC3)c2c1` [TCMDC-141113], the % Inhibition (as a rule, the drop in the measured response relative to a control, in per cent) is reported as -17.86%. For the compound `CCN(CC)CCN(Cc1ccc(-c2ccc(C(F)(F)F)cc2)nc1)C(=O)Cn1c(SCc2ccc(F)cc2)nc(=O)c2sccc21` [TCMDC-140573], the “% Inhibition” value came to 27.02%. Regarding `CNC(=O)CC(=O)NCCc1ccc(Cl)cc1` [TCMDC-131647], the “% Inhibition” value is -3.705%.

Consider `CN(C)CCCN1C(=O)c2[nH]nc(-c3ccc(Cl)cc3O)c2C1c1ccc(Cl)cc1` (stereo not drawn) [TCMDC-124910], for which the “% Inhibition” value came out at -62.01%. For `CCN1C(=O)N(CCC(C)C)C2(CCN(Cc3ccc(OC)cc3O)CC2)C1=O` [TCMDC-124587], the “% Inhibition” value stood at 63.13%.

In the case of `CCNc1cc(CCCC(=O)OCC)nc(Nc2ccc(C)cc2)n1` [TCMDC-134018], the “% Inhibition” value was -48.18%. In the case of `COc1ccc(C=NNc2cc(C)nc3ccc(OC)cc23)c(OC)c1` [TCMDC-123955], the “% Inhibition” value turned out to be 105.7%. Take `N=c1ccn(CC(=NO)c2ccc(Cl)c(Cl)c2)cc1` [TCMDC-139033]: the “% Inhibition” value stood at -35.74%.

For `O=c1cc(NCCCNCc2[nH]c3cc(Cl)cc(Cl)c3c2Cn2cccn2)[nH]c2ccccc12` [TCMDC-140152], the “% Inhibition” value is on record as -2.677%. Then `Cc1cnc(C(=O)Nc2cccc(-c3ccc(-c4nc5cc(C(F)(F)F)ccc5[nH]4)s3)c2)cn1` [TCMDC-137028], with 12.51%; and `Cc1cc(-c2ccc(NC(=O)Nc3ccc4nccc(N5CCN(C)CC5)c4c3)cc2C)cc(C)n1` [TCMDC-139355], with 10.84%; and `COc1ccc(CNCc2ccc(F)cc2)cc1-c1ccc(S(=O)(=O)NCCN2CCCC2)s1` [TCMDC-132297], with 108.7%. With `COc1ccc2nccc([C@@H](O)CN3CCC(NCC(=O)Nc4cc(F)cc(F)c4)CC3)c2n1` [TCMDC-140675], the “% Inhibition” value was -19.08%. Then `CCCCNCc1ccc(-c2nc(CN(CCCn3ccnc3)C(=O)C3COc4ccccc4O3)cs2)cc1` (stereo not drawn) [TCMDC-141702], with 64.34%. Consider `CCCCN(C(=O)c1ccccc1Cl)c1nnc(-c2ccccc2C)s1` [TCMDC-125120], for which the “% Inhibition” value is recorded as -1.012%. Then `COc1ccc(C2CCN(CCCNC(=O)c3ccc(NC(=O)c4ccc(Cl)cc4)cc3)CC2)c(OC)c1` [TCMDC-138288], with 4.031%.

Regarding `Clc1ccc(-c2cc(-c3csc(NCCN4CCOCC4)n3)on2)c(Cl)c1` [TCMDC-140322], the “% Inhibition” value amounted to 15.06%. Under `CN1CCN(c2ccc(Nc3nccc(-c4cnn5ncccc45)n3)cc2Cl)CC1` [TCMDC-138688] stands 55.04%; under `Cc1cc2[nH]c(-c3ccc(C(=O)NCCCN4CCN(c5cccc(Cl)c5)CC4)cc3F)nc2cc1Cl` [TCMDC-140029], -4.793%.

On to `CC1CCCC(Nc2noc(-c3sccc3Br)n2)C1` (stereo not drawn) [TCMDC-134184], for which the “% Inhibition” value is on record as -4.566%. With `CCOC(=O)c1cc(Cl)ccc1OCCCON1C(N)=NC(N)=NC1(C)C` [TCMDC-131705], the “% Inhibition” value is reported as -0.9845%. Take `O=C(Nc1cccc(N2CCC(NCCCc3ccncc3)CC2)c1)c1cccc(C(F)(F)F)c1` [TCMDC-124659]: the “% Inhibition” value is reported as 7.336%.

As to `O=C(NCCCCN1CCC(c2ccc3c(c2OCCN2CCCC2=O)CCCC3)CC1)c1ccc(-c2ccc(C(F)(F)F)cc2)cc1` [TCMDC-138773], the “% Inhibition” value was 108.1%. On to `CCCNCc1ccc(-c2ccc(CN(CCOC)C(=O)CC3CCCC3=O)cc2)nc1` (stereo not drawn) [TCMDC-141532], for which the “% Inhibition” value is 3.565%. Then `OC(CNCc1ccccc1OCc1ccccc1)c1cc(Br)cs1` (stereo not drawn) [TCMDC-140398], with 22.96%; and `Nc1cccc(CNCc2ccc(-c3cccc(-c4nc5ccc(C(F)(F)F)cc5[nH]4)c3)cc2)c1` [TCMDC-132929], with -69.76%. For `CCN(CC)CCCC(C)Nc1c2cc(OC)ccc2nc2cc(Cl)c([N+](=O)[O-])cc12` (stereo not drawn) [TCMDC-138329], the “% Inhibition” value is on record as -1.262%. As to `O=C(Cc1ccc(-n2cnnn2)cc1)N(Cc1cncn1Cc1cccc(C(F)(F)F)c1)CC1CC1` [TCMDC-132461], the “% Inhibition” value is recorded as 5.053%. In the case of `C=CCn1c(=N)c(C(=O)NCc2ccc(F)cc2)cc2c(=O)n3cccc(C)c3nc21` [TCMDC-125128], the “% Inhibition” value amounted to 82.89%.

With `CC(ON1C(N)=NC(N)=NC1(C)C)c1ccccc1` (stereo not drawn) [TCMDC-131596], the “% Inhibition” value was 28.25%.

As to `CCN(CC)c1ccccc1CNC(=O)c1cc(Cl)c(N)cc1OC` [TCMDC-131416], the “% Inhibition” value came to 17.92%. For the compound `CO/C(=C/C=C/c1cc2cc(Cl)c(Cl)cc2[nH]1)C(=O)NC1CC(C)(C)N(C)C(C)(C)C1` [TCMDC-139097], the “% Inhibition” value worked out at 81.55%.

With `COc1ccc(Nc2nccc(N3CCC(NC(=O)Nc4cccc(C(C)=O)c4)C3)n2)cc1` (stereo not drawn) [TCMDC-133610], the “% Inhibition” value was -16.63%. Under `Clc1ccccc1/C=C/c1cncnc1Nc1ccc2nc(Cc3ccccc3)[nH]c2c1` [TCMDC-138659] stands 0.669%.

In the case of `CCN(CC)CCN(Cc1ccc(-c2ccc(C(F)(F)F)cc2)cc1)C(=O)c1ccc(-c2ccc(C#N)cc2)cc1` [TCMDC-141556], the “% Inhibition” value was determined as 55.86%. On to `Oc1cc(Nc2ccnc3cc(-c4cccc(CN5CCCCC5)c4)ccc23)c(F)cc1Cl` [TCMDC-138433], for which the “% Inhibition” value is reported as 38.27%. In the case of `Cc1cc(N)cc2[nH]c(-c3ccc(N)cc3)nc12` [TCMDC-124391], the “% Inhibition” value turned out to be -6.074%. Turning to `O=C(Nc1ccc(Cl)c(C(F)(F)F)c1)c1ccc(C(=O)Nc2ccc(Cl)c(C(F)(F)F)c2)cc1` [TCMDC-125581], the “% Inhibition” value was -42.79%. On to `COc1ccc(CCNCc2cc3c(C(C)(C)C)nn(-c4ccc(Cl)cc4)c3[nH]c2=O)cc1OC` [TCMDC-125351], for which the “% Inhibition” value is listed as 40.9%. In the case of `CS(=O)(=O)N1CC2(CCN(CCC(NC(=O)/C=C/c3ccccc3)c3ccc(Cl)c(Cl)c3)CC2)c2ccccc21` (stereo not drawn) [TCMDC-141763], the “% Inhibition” value is 8.889%. Regarding `OCCCCCCNc1ccnc2[nH]c3ccc(I)cc3c12` [TCMDC-131830], the “% Inhibition” value is on record as 10%. In the case of `CC(C)C(C(=O)Nc1ccc2c(c1)OCO2)c1ccc(Cl)cc1` (stereo not drawn) [TCMDC-125398], the “% Inhibition” value was 78.19%. For the compound `O=C(Nc1ccc(F)cc1)c1ccc(C(=O)NC2CCN(CC3CCCCC3)CC2)cc1` [TCMDC-136749], the “% Inhibition” value is -13.8%. With `CN(C)Cc1ccc(-c2ccc3c(Nc4ccc(Oc5ccccn5)cc4)ccnc3c2)o1` [TCMDC-138425], the “% Inhibition” value is listed as 93.82%. Take `O=C(C=Cc1ccc(F)cc1)N1CCN(S(=O)(=O)c2ccc(Cl)cc2)CC1` [TCMDC-125028]: the “% Inhibition” value was 63.42%.

Turning to `CCc1c(CCNCCCCCCNCCc2ccc(OC)c(OC)c2CC)ccc(OC)c1OC` [TCMDC-132047], the “% Inhibition” value is 111.8%. On to `CCc1ccccc1-c1csc(C(=O)NCC2CCN(Cc3ccc(C(C)(C)C)cc3)C2)c1` (stereo not drawn) [TCMDC-134448], for which the “% Inhibition” value is 91.94%.

With `COc1ccc(C(c2ccc(N(C)C)cc2)c2ccc(N(C)C)cc2)cc1` [TCMDC-125652], the “% Inhibition” value is recorded as 48.26%. On to `CC(Cc1ccc(CN2CCN(Cc3ccccc3)CC2)cc1)NCC(O)c1cccc(C(F)(F)F)c1` (stereo not drawn) [TCMDC-131534], for which the “% Inhibition” value was 42.03%. In the case of `COc1cccc(NC(=O)c2cc(Br)cc(N3CCN(c4ccncc4)CC3)c2)c1` [TCMDC-135146], the “% Inhibition” value was 1.077%. On to `COC(=O)C1(NC(=O)c2ccc(-n3nc(C)c(-c4ccccc4)c3N)cc2)CCCC1` [TCMDC-134041], for which the “% Inhibition” value stood at 30.38%.
